# Experimental data as given in ChEMBL document CHEMBL3988442, “University of Dundee, Small-Polar-MMV Screening Library” (2021).
# Out of some 48,000 compounds screened, about 13,000 (27%) showed an effect of 50% or more. Some of the results follow.
# System: Wolbachia pipientis
# Assay: Anti-Wolbachia Cell-Based Screen
# Format: functional
# Set-up: scale not given: in the data most compounds retested in dose-response had high values
# Settings: 5 µM
row,Compound,Percent Effect [%]
1,COCCc1noc(CN2CCc3nn(C(C)C)c(=O)cc3C2)n1,0.5745
2,O=C(Cc1cccnc1)N1C[C@@H]2CC[C@H](C1)N(Cc1ccccc1)C2=O,-0.7591
3,CC(C)CN1C[C@@H]2CN(c3cnccn3)C[C@@H]2C1=O,-19.41
4,Cc1ccc(Oc2ncccc2C(=O)N(C)CC2OCCO2)c(C)c1,132.9
5,Cc1cccc(OCC2CCCN(C(=O)CN(C)C3CCNCC3)C2)c1 (centres undefined),-1.159
6,CC(C)n1nc(CN(C)C)c2c1CN(C(=O)CC1CC1)CC2.O=C(O)C(F)(F)F,-12.31
7,Cc1nc2sccn2c1CNc1ccc(C(=O)O)cc1,3.655
8,Cn1cc(CN2C[C@@H]3COC[C@]3(CNC(=O)c3ccsc3)C2)cn1.O=C(O)C(F)(F)F,-12.06
9,CCc1ccccc1OCCCN(C)C(=O)C1CCCN1C(N)=O (centres undefined),-6.634
10,Cc1ccc(C(NC(=O)[C@H]2CC[C@@H](O)CC2)c2cccnc2)cc1C (some centres undefined),-7.536
11,O=C(NCCn1ccnc1)N1CCN(Cc2ccco2)CC1,103.9
12,O=C(c1ccc[nH]1)N1C[C@H]2CC[C@@H]1CN(C1Cc3ccccc3C1)C2,-8.418
13,OC1CCN(C2CCN(Cc3cccc(Cn4cccn4)c3)CC2)CC1,19.22
14,COc1ccccc1OCCNC(=O)NCc1nc(C)no1,-10.03
15,O=C(C1CCCCC1)N1CCC(c2n[nH]c3nccnc23)CC1,126.4
16,CCCOCC1CCN(C(=O)Cn2cccc(C(F)(F)F)c2=O)C1 (centres undefined),-13.09
17,CN1C(=O)C(c2cccnc2)CC12CCN(CCO)CC2 (centres undefined),110.9
18,Cc1cc(F)ccc1-n1cc(O)c(C(=O)NCC2(O)CCC2)n1,99.53
19,CN(C)c1ncc(CN2CCC(c3nnsc3S(C)(=O)=O)CC2)cn1,-8.857
20,CC1CCCN(Cc2coc(-c3cccc(F)c3)n2)C1 (centres undefined),-1.096
21,CSc1cc2c(cc1NC(=O)N(C)Cc1cnn(C)c1)OCCO2,-6.777
22,O=C(Cc1ccccn1)N1C[C@@H]2CC[C@H](C1)N(Cc1ccccc1)C2=O,-26.39
23,c1ccc(O[C@H]2COCCN(Cc3c[nH]c4ccccc34)C2)cc1,61.61

row,Compound,Percent Effect [%]
1,O=C1CCN(C(=O)NCCCc2ccc(Cl)cc2Cl)CCN1,108.4
2,CN(C)C(=O)CCC[S+]([O-])Cc1ccc(F)c(F)c1 (centres undefined),-13.45
3,CN(Cc1cc(C(C)(C)C)n[nH]1)C(=O)c1cn2ccsc2n1,85.98
4,COC1CN(C(=O)C2CC2)CCC(=O)N(C)c2ccccc21 (centres undefined),115
5,CC(NC(=O)NCC(C)(C)O)c1ccc(-c2ccncc2)cc1 (centres undefined),-1.867
6,O=C(Cc1cccs1)N1C[C@@H]2COC[C@]2(COCc2cccnc2)C1.O=C(O)C(F)(F)F,-3.131
7,Cc1cnn(C2CCCN(C(=O)c3cc(-c4ccco4)[nH]n3)C2)c1 (centres undefined),10.35
8,CCc1ccc(C(=O)N2CCC(N(C)C(=O)OC(C)(C)C)C2)o1 (centres undefined),8.552
9,Cc1ccc(C(=O)N2CCSCC2)cc1NC(=O)NCCO,-7.623
10,O=C(Nc1ccc(-n2ccnc2)c(F)c1)C1CCN(C(=O)C2CC2)CC1,-14.41
11,Cc1cccc(N2CCOCC3(C2)CN(c2cccnc2)C(=O)CO3)n1 (centres undefined),106.1
12,COc1ccc(-c2n[nH]cc2CN(C)CCC2CCOCC2)cc1F,-12.67
13,Fc1cccc(-n2cccn2)c1NCc1nnc(C2CC2)o1,-10.01
14,Cc1cc(C)nc(CCNC(=O)C(c2ccc(F)cc2)N(C)C)n1 (centres undefined),7.326
15,COc1ccc(C)c(NC(=O)NCc2cccc(N(C)C)n2)c1,-15.2
16,COCC(=O)NCc1cccnc1-n1cnc2ccccc21,13.4
17,CCc1cc(=O)[nH]c(NC2CCN(S(=O)(=O)c3ccccc3)CC2)n1,74.59
18,CC(C)c1nc(S(=O)(=O)N(C)c2ccc(F)cc2)c[nH]1,-3.559
19,CSCC(C)(O)CNc1ncccc1I (centres undefined),15.53
20,COc1ccc(-c2ccc(C(=O)O)c(F)c2)c(F)c1,-9.144
21,O=C(O)C(F)(F)F.O=C(O)C(F)(F)F.O=C(O)C(F)(F)F.c1ccc(COC[C@H]2CC[C@H]3[C@H](CCN3Cc3cccnc3)O2)nc1,-5.696
22,CCCn1nc2c(cc1=O)CN(CC1CCCCO1)CC2 (centres undefined),-1.903
23,COc1ccnc(N2CCN(C(=O)CCc3nccs3)CC2)n1,-9.419

row,Compound,Percent Effect [%]
1,CS(=O)(=O)CCC(=O)N1C[C@@H]2CC[C@H](C1)N(Cc1ccccn1)C2=O,13.71
2,CC1(C(=O)N2CCOCC2)CN(Cc2c[nH]cn2)CCO1 (centres undefined),123.4
3,COc1ccccc1CN(Cc1cccnc1)Cc1nccs1,-55.96
4,COCCOc1ccc(NC(=O)C2CC(=O)N(C)C2)cn1 (centres undefined),-11.2
5,O=C(Nc1ccc(-c2csnn2)cc1)N1CCN2CCCCC2C1 (centres undefined),5.858
6,CN(Cc1ccccc1)C1(C(=O)NC(C)(C)CO)Cc2ccccc2C1,8.937
7,COc1cccc(OCC2CCCN(C(=O)CCn3ccnc3)C2)c1 (centres undefined),-97.21
8,CC(NC(=O)Nc1cc(F)ccc1N1CCCCC1)c1nncn1C (centres undefined),-5.475
9,CCc1noc(C(C)N2CCOCC2)n1 (centres undefined),1.305
10,COc1ccc(N2CCN(Cc3nc(CSC)no3)C(C)C2=O)cc1 (centres undefined),106.8
11,Cn1cc(CCC(=O)NS(=O)(=O)N2CCCc3ccccc32)cn1,-16.6
12,COCCNC(=O)CN(C)CCn1nc2ccccn2c1=O,81.18
13,CC(=O)NC(Cc1c[nH]c2cc(F)ccc12)C(=O)Nc1nonc1C (centres undefined),-8.72
14,CC(C)CNc1c(NCc2ccco2)c(=O)c1=O,131.9
15,CC(C)O[C@@H]1CC[C@H]2[C@H]1OCCN2C(=O)c1nn(C)c2ccccc12,112.4
16,Cc1ccc(CC(=O)N2CCn3cc(Cn4cncn4)nc3C2)cc1,8.244
17,COCC(=O)N1CCC2(CC1)CCN(Cc1ccccn1)C2=O.O=C(O)C(F)(F)F,-18.96
18,Cc1ccc(CNC2(Cc3cc(CC(C)C)on3)COC2)o1,0.7021
19,O=C(NCCc1ccncc1)c1ccc(N2CCOCC2)cc1,-6.093
20,CC(C)(C)c1ccc(-c2n[nH]c3c2CN(CC2CCOC2)CC3)cc1 (centres undefined),5.17
21,COCC1CN(Cc2ccc(C)o2)Cc2cnn(CC3CCOCC3)c21.O=C(O)C(F)(F)F.O=C(O)C(F)(F)F (centres undefined),3.505
22,CCC(C)C(=O)NS(=O)(=O)c1ccc(C#N)cc1C(F)(F)F (centres undefined),121.4
23,CN1CCOC(C(=O)N2CCCC(C)(C)CC2)C1 (centres undefined),-5.11
